TRPM1 prom inh = inhibitors of MITF-driven TRPM1 promoter in melanoma cells | SK-MEL-5 TRPM1 promoter luciferase, 24 h | 0.83% of 330,000 active | inhibition, % at 12.5 µM;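 active = mean inhibition across replicates of 60% or more, whatever share of single replicates reaches that level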
TROY NFkB inh = blocks TROY-dependent signaling in reporter cells. Q293 LMP1-TROYcd NF-kB luciferase reporter, 4 h. inhibition, % at 10 µM. 0.98% of 360,000 active;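 active = compounds whose plate-normalised and pattern-corrected inhibition of the luciferase reporter signal at the single screening dose is 50% or more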
TWEAK-Fn14 inh = TWEAK-Fn14 signaling inhibition; inhibition, % at 10 µM; 2% of 360,000 active; TWEAK-stimulated Fn14 reporter cells, luciferase luminescence, 8 h; in the data active = inhibition above about 50%
Peg3 promoter = inhibitors of Peg3 promoter. HeLa PEG-Prom luciferase reporter, luminescence, overnight. inhibition, % at 20 µM. 1.7% of 360,000 active. AID 588405;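 active = inhibition of at least 50% at 20 µM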
LMP1 NFkB inh = Epstein-Barr LMP1 NF-kappaB reporter inhibition; LMP1-induced NF-kappaB luciferase reporter cells, luminescence; inhibition, % at 12.5 µM; 0.69% of 350,000 active; AID 504558; in the data active = inhibition above about 41%
HIF-2a block = HIF-2a inhibition | 786-0 RCC cells HIF-2a reporter, luciferase luminescence, overnight | inhibition, % at 18.8 µM | 0.72% of 360,000 active | AID 624352;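 active = inhibition of the luminescence signal of 40% or more relative to plate controls, in a single-dose primary screen at 18.75 µM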
Mdm2-MdmX confirm = Mdm2/MdmX (human) interaction inhibition, confirmed; shares compounds with HIF-2a block; SaOS-2 split-luciferase Mdm2/MdmX complementation, luminescence; inhibition, % at 8 µM; 99% of 740 active;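 active = mean inhibition of the luminescence signal across two replicates at or above 26 percent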
Target sequence (O15151 whole entry, looked up): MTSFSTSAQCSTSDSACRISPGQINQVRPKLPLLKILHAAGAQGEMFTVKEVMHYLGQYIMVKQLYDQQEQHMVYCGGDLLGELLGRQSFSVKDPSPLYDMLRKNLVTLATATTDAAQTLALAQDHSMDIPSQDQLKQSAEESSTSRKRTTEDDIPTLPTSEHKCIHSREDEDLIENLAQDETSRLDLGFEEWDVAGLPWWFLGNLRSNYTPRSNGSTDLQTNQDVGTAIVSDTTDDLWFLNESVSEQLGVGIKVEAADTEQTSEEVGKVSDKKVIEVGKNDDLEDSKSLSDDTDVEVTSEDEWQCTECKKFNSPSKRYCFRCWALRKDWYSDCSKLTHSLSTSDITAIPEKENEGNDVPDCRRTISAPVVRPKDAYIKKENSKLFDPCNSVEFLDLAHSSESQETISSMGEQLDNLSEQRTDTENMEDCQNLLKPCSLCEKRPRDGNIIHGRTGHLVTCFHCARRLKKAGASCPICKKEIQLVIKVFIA
Target sequence (Q00987 whole entry, looked up): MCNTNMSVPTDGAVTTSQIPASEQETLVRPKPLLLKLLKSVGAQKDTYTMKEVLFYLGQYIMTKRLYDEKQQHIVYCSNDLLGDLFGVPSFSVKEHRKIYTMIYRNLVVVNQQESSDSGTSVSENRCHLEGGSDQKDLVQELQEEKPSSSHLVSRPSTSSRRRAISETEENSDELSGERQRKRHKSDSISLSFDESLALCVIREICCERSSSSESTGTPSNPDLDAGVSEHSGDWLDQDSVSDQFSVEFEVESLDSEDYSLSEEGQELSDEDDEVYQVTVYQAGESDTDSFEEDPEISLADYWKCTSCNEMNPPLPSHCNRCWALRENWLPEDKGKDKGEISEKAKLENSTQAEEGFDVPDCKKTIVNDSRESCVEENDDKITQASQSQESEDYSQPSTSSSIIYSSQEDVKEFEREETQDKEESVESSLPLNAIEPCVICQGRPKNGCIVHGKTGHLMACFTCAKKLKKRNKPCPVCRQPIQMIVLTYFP
HIF-2a conf = HIF-2a inhibition, single concentration confirmation; inhibition, % at 18.8 µM; 786-0 RCC cells, HIF-2a luciferase reporter luminescence, overnight; 56% of 1,800 active; shares compounds with HIF-2a block; AID 651580;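 active = mean inhibition across four replicates of at least 40 percent at the single tested concentration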
HIF-1a counter = counter-screen for HIF-2a inhibitors: HIF-1a inhibition in MiaPaCa-2 cells. MiaPaCa-2 HIF-1a luciferase reporter, desferoxamine, overnight. 72% of 1,800 active. inhibition, % at 18.8 µM. AID 651589. shares compounds with HIF-2a block;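 active = mean inhibition of the reporter signal across four replicates at the single tested dose of 50% or more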
Large screens that a line does not name were inactive (follow-up assays come after a bar, where shown). Sampled rows, rich in hits. Any-hit rate of the full collection: about 4%.

COC(=O)c1cccc(NC(=O)NC(=O)c2ccccc2Cl)c1	HIF-2a block 57.2 | HIF-2a conf 64.2 | HIF-1a counter inactive
COc1cc(C=CC(=O)c2cc(OC)c(OC)c(OC)c2)cc(OC)c1OC	TRPM1 prom inh 67.5, TWEAK-Fn14 inh 64.5, Peg3 promoter 71.4, HIF-2a block 59.0 | HIF-2a conf 89.3 | HIF-1a counter 104.7
CCc1ccc2c(c1)/C(=C/C(=O)c1cccs1)C(=O)N2	TRPM1 prom inh 70, HIF-2a block 75 | HIF-2a conf 61 | HIF-1a counter 103
O=C(NCCc1ccccc1)C(c1cccs1)N(C(=O)c1csnn1)C1CC1 (stereo not drawn)	none
Cc1noc(/C=C/c2ccccn2)c1[N+](=O)[O-]	TWEAK-Fn14 inh 56, HIF-2a block 73 | HIF-2a conf 86 | HIF-1a counter 106
CC(=O)Nc1ccc(NC(=O)c2oc3cc(C)c(C)cc3c2C)cc1	HIF-2a block 52 | HIF-2a conf 74 | HIF-1a counter inactive
CCCn1c(CCNc2nc(-c3ccc(Cl)c([N+](=O)[O-])c3)cs2)nc2cc(Cl)c(Cl)cc21	none
CCc1c(N)nc(N)nc1Nc1ccccc1C	none
C[C@H]1CN=C(N(C)C)N1CCCC1CCCCC1	none
N#Cc1ccccc1NC(=O)CSc1nnc(-c2ccccc2)n1-c1ccccc1	none
Cc1cc(NC(=O)c2ccc([N+](=O)[O-])o2)ccc1NC(=O)c1ccco1	TRPM1 prom inh 76.6, Peg3 promoter 99.8, HIF-2a block 46.8 | HIF-2a conf inactive | HIF-1a counter 96.0
Cc1ccc(S(=O)(=O)N2C[C@]3(O)C[C@@H]4C(=O)N(c5ccccc5)C(=O)[C@@H]4C[C@]3(OC(=O)NC3CCCC3)C2)cc1	none (no result: TRPM1 prom inh)
O=C1C=CC(=O)N1CCNc1ncc(C(F)(F)F)cc1Cl	Peg3 promoter 108 | Mdm2-MdmX confirm 103
CCN(CC)CCN1C(=O)c2ccccc2NC1c1ccc(F)cc1 (stereo not drawn)	none
Nc1ccccc1C#CC(=O)c1ccccc1	TRPM1 prom inh 93, TWEAK-Fn14 inh 95, Peg3 promoter 104, HIF-2a block 89 | Mdm2-MdmX confirm 103 | HIF-2a conf 57 | HIF-1a counter 105
CC1CCCC(C)N1C(=O)CN1C(=O)NC2(CCCCCC2)C1=O (stereo not drawn)	none (no result: TRPM1 prom inh)
COc1ccccc1N(C(=O)c1csnn1)C(C(=O)NC1CCCC1)c1ccccc1 (stereo not drawn)	none
CC(=O)c1ccc(-c2ccc(C(=O)Nc3nc(-c4ccccn4)cs3)o2)cc1	Peg3 promoter 76 | Mdm2-MdmX confirm 99
CCOC(=O)C(C)(C)N(Cc1cccc(C)c1)S(=O)(=O)c1ccc(Cl)c([N+](=O)[O-])c1	Peg3 promoter 88, HIF-2a block 64 | HIF-2a conf inactive | HIF-1a counter 100
CC(C)C(=O)N1CCN(c2ccc(NC(=O)c3ccc([N+](=O)[O-])o3)cc2)CC1	TRPM1 prom inh 92.3, Peg3 promoter 111.6, HIF-2a block 88.6 | HIF-2a conf 54.4 | HIF-1a counter 98.5
Cn1c(CNc2ccc(Cl)cc2)nc2ccccc21	none
Cc1ccc(C(=O)NC(C#N)=C(Cl)Cl)cc1	none (no result: TRPM1 prom inh, TROY NFkB inh, TWEAK-Fn14 inh, Peg3 promoter, LMP1 NFkB inh, HIF-2a block) | Mdm2-MdmX confirm 103.2
COc1cc2c(c(O)c1OC)C1Cc3ccc(OC)c(OC)c3CN1CC2 (stereo not drawn)	none (no result: TRPM1 prom inh, LMP1 NFkB inh)
CSc1ccccc1NC(=O)CN(C)C(=O)COc1cccc2cccnc12	none
COC(=O)c1ccc2nc(-c3ccco3)c(Cc3ccc(OC)cc3C)n2c1	none (no result: TRPM1 prom inh, LMP1 NFkB inh)
CSc1ccc(/C=N/Nc2cccc(C(=O)O)c2)cc1	TRPM1 prom inh 79, Peg3 promoter 68, LMP1 NFkB inh 56, HIF-2a block 71 | HIF-2a conf 85 | HIF-1a counter inactive
Oc1cccc2ccc(Nc3ccccn3)nc12	TRPM1 prom inh 86, Peg3 promoter 102, LMP1 NFkB inh 75, HIF-2a block 95 | Mdm2-MdmX confirm 103 | HIF-2a conf 79 | HIF-1a counter 105
COc1cc2c(cc1N)-c1ccc(N)cc1C2	none
O=C1CCc2cccc(O)c2N1	none
Cc1cccc([C@@H]2[C@@H]3C(=O)N(Cc4ccccc4)C(=O)[C@@H]3[C@]3(Cc4ccccc4)C(=O)N(c4ccc(C(F)(F)F)cc4)C(=O)N23)c1	none | Mdm2-MdmX confirm 103
CC1CCN(S(=O)(=O)c2ccc(NC(=O)Cc3cccs3)cc2)CC1	none
CN(C)c1ccc(C=Nc2ccc(N(C)C)cc2)cc1	none
Cc1ccc(C(=O)NC(=C(Cl)Cl)S(=O)(=O)c2ccccc2)cc1	TWEAK-Fn14 inh 83.5, Peg3 promoter 78.8, HIF-2a block 88.7 | HIF-2a conf inactive | HIF-1a counter inactive
CN(C)CC(C(=O)c1ccccc1)c1ccccc1 (stereo not drawn)	TRPM1 prom inh 91, TWEAK-Fn14 inh 79, Peg3 promoter 114, LMP1 NFkB inh 78, HIF-2a block 86 | Mdm2-MdmX confirm 103 | HIF-2a conf inactive | HIF-1a counter 96
Cc1nnc(SCC(=O)NC23CC4CC(CC(C4)C2)C3)n(N)c1=O	TROY NFkB inh 85, TWEAK-Fn14 inh 97, HIF-2a block 68 | HIF-2a conf inactive | HIF-1a counter inactive
Cc1cnc(NC(=O)C2CC(=O)N(c3ccc4c(c3)OCCO4)C2)s1 (stereo not drawn)	none
O=C(O)c1ccccc1C(=O)NCC(O)COc1ccc(Cl)cc1 (stereo not drawn)	none
O=C(CN(c1cccc(C(F)(F)F)c1)S(=O)(=O)c1ccc(Cl)c([N+](=O)[O-])c1)NCc1ccccc1Cl	Peg3 promoter 101, HIF-2a block 70 | HIF-2a conf inactive | HIF-1a counter 104
CN(C)CCCNc1c2ccccc2nc2ccccc12	TRPM1 prom inh inconclusive, Peg3 promoter 102 | Mdm2-MdmX confirm 102
CN(CC(=O)Nc1ccccc1Br)CC(=O)Nc1ccccc1C(F)(F)F	none
Cc1cccc(NC(=O)/C=C/c2ccc([N+](=O)[O-])s2)c1	TRPM1 prom inh 95, TWEAK-Fn14 inh 85, Peg3 promoter 107, LMP1 NFkB inh 88, HIF-2a block 49 | HIF-2a conf inactive | HIF-1a counter 103
O=[N+]([O-])c1ccc(Sc2ccncn2)c([N+](=O)[O-])c1	TWEAK-Fn14 inh 77, Peg3 promoter 97, HIF-2a block 70 (no result: TRPM1 prom inh) | HIF-2a conf 61 | HIF-1a counter 104
O=C(Nc1cc(Cl)cc2c1-c1ccc(Cl)cc1C2O)C(Cl)Cl (stereo not drawn)	Peg3 promoter 95, HIF-2a block 45 | HIF-2a conf inactive | HIF-1a counter 72
CCCCc1ccc(NC(=S)N2CCCC(C)C2)cc1 (stereo not drawn)	none
Cc1ccc(-c2nnc(SCCC(=O)N3CCOCC3)o2)cc1	none
